# From PubChem BioAssay AID652115 (Broad Institute, 2013)
# Where “and” joins values, the source holds several entries; their conditions need not be identical. Equal values may be shown once. Among all 330,000 compounds or so, about 3,800 (1.2%) were called active. Rule as the data show it: active = inhibition above about 15%; inconclusive = no clear call, values can overlap the other calls; inactive = below that. The list comes from a sample in which actives are over-represented; it also holds similar structures and randomly drawn compounds. Some compounds were tested as several samples or in several runs, with calls that do not always agree.
# Target: NAD-dependent protein deacylase sirtuin-5, mitochondrial (Homo sapiens) (UniProt Q9NXA8)
# Experiment: SIRT5 desuccinylase inhibitors, primary screen, biochemical, fluorescence imaging, single point, set 5 (AID 652115)
# Conditions: Purified SirT5, succinyl-peptide AMC, trypsin-coupled fluorescence; at 15 µM; stronger effect = higher value
# Chain of NAD-dependent protein deacylase sirtuin-5, mitochondrial (Homo sapiens) (Q9NXA8 whole entry, looked up): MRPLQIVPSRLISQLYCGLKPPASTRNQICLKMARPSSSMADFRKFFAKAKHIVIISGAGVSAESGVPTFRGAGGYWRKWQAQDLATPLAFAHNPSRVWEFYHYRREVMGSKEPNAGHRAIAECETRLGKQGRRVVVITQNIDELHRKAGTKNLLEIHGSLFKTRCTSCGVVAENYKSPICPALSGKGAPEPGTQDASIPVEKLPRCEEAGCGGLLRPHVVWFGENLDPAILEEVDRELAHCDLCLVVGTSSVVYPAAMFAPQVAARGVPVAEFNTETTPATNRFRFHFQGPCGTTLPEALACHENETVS
row,SMILES,inhibition
1,Cc1ccc(-c2cnc3c(c2)C(=O)N([C@H](C)CO)C[C@H](C)[C@@H](CN(C)C(=O)c2cccc(F)c2)O3)cc1,-11.3% (inactive)
2,C[C@@H]1CN([C@@H](C)CO)C(=O)c2cccc(NC(=O)c3cnccn3)c2O[C@H]1CN(C)Cc1ccc(C(=O)O)cc1,-1.49% (inactive)
3,COc1ccc2c3c(n(C)c2c1)[C@H](CO)N(C(=O)Nc1cccc(F)c1)CC31CN(Cc2nccs2)C1,2.85% (inactive)
4,NC1=C([N+](=O)[O-])C(c2ccccc2)C2=C(CCCC2=O)O1 (centres undefined),15.7% (active)
5,CN1c2ccc(Br)cc2[C@H]2[C@H](CCN2S(=O)(=O)c2ccc(F)cc2)[C@@H]1CO,0.059% (inactive)
6,O=S1(=O)CC(N2CCN(CCO)CC2)CN1Cc1cn(Cc2cccc(Cl)c2)nn1 (centres undefined),-5.71% (inactive)
7,COCC(=O)N1[C@H](CO)[C@@H](c2ccccc2)C12CN(Cc1cc(F)ccc1F)C2,19% (active)
8,O=C(CN1CCOCC1)N1CCCCN2[C@H](CO)[C@H](c3ccc(-c4ccccc4)cc3)[C@@H]2C1,-2.91% (inactive)
9,COCC#Cc1cnc2c(c1)C(=O)N([C@H](C)CO)C[C@@H](C)[C@@H](CN(C)Cc1ccccc1F)O2,1.75% (inactive)
10,C[C@@H]1CN([C@@H](C)CO)S(=O)(=O)c2ccc(-c3cccnc3)cc2O[C@H]1CN(C)CC1CCOCC1,1.51% (inactive)
11,COc1cccc(-c2ccc3n(c2=O)C[C@@H]2[C@@H](CO)[C@H](C(=O)N4CCCCC4)N[C@H]32)c1,-26.1% (inactive)
12,CO[C@@H]1CN(C)C(=O)c2cc(NC(=O)C3CC3)ccc2OC[C@H](C)N(CC2CC2)C[C@H]1C,-3.23% (inactive)
13,Cc1ccccc1C(=O)NCCN=C1NS(=O)(=O)c2ccccc21,1.57% (inactive)
14,C[C@H](CO)N1C[C@H](C)[C@H](CN(C)Cc2cncnc2)Oc2cc(-c3ccccc3F)ccc2S1(=O)=O,-2.9% (inactive)
15,CC(C)(C)OC(=O)Nc1ccc([C@@H](NC(=O)OC(C)(C)C)C(=O)OC(C)(C)C)cc1,4.38% (inactive)
16,O=C(COC(=O)c1ccc(Br)o1)NC12CC3CC(CC(C3)C1)C2,15.6% (active)
17,O=C(C[C@H]1CC[C@H]2[C@@H](COC[C@@H](O)CN2C(=O)c2ccc3c(c2)OCO3)O1)NC1Cc2ccccc2C1,-1.48% (inactive)
18,Cc1ccc(-c2csc(NC(=O)Cn3[nH]c(=O)c4ccccc4c3=O)n2)cc1,112% (active)
19,CC(C)NC(=O)N(C)C[C@@H]1Oc2ccc(NC(=O)C3CC3)cc2C(=O)N([C@@H](C)CO)C[C@H]1C,0.185% (inactive)
20,O=C(C1CCCCC1)N1C[C@@H]2N[C@H](C1)C2c1ccc(-c2cccc(F)c2)cc1 (some centres undefined),1.22% (inactive) and 3.71% (inactive)

row,SMILES,inhibition
1,Cc1ccc(Cn2cc(CN3CC(N4CCN(C)CC4)CS3(=O)=O)nn2)cc1 (centres undefined),3.71% (inactive)
2,COc1ccccc1-c1ccc([C@H]2[C@H](CO)N(C(=O)C3CC3)C23CN(C(C)=O)C3)cc1,2.52% (inactive)
3,C[C@H]1CN([C@@H](C)CO)C(=O)c2cc(-c3ccccc3F)cnc2O[C@@H]1CN(C)C,-1.72% (inactive)
4,O=C(Nc1ccc(F)cc1)N[C@H]1CC[C@H](CCn2cc(-c3ccc(F)cc3)nn2)O[C@@H]1CO,3.97% (inactive)
5,Cc1noc(C)c1NC(=O)N(C)C[C@@H]1Oc2cc(Br)ccc2S(=O)(=O)N([C@@H](C)CO)C[C@H]1C,-3.62% (inactive) and 22.1% (active)
6,CC(C)CN(C(=O)c1cccc(S(=O)(=O)N2CCCCC2)c1)C1CCS(=O)(=O)C1 (centres undefined),-1.89% (inactive)
7,CC1=C(C(=O)N(C)C)CC(CC(=O)NCCN2CCOCC2)C(=O)N1Cc1ccccc1 (centres undefined),-4.9% (inactive)
8,COc1ccc(S(=O)(=O)N(C)C[C@@H]2OCCCC[C@H](C)Oc3ccc(NC(=O)NC(C)C)cc3C(=O)N([C@@H](C)CO)C[C@@H]2C)cc1,0.637% (inactive)
9,O=C1CN(Cc2ccc(F)cc2)C[C@H]2[C@@H](c3ccc(Br)cc3)[C@H](CO)N12,2.52% (inactive)
10,Cc1ccc(S(=O)(=O)N(C)C[C@@H]2Oc3cc(C4=CCCC4)ccc3S(=O)(=O)N([C@@H](C)CO)C[C@@H]2C)cc1,8.8% (inactive)
11,COc1ccc2c3c([nH]c2c1)[C@@H](CO)N(S(C)(=O)=O)CC31CN(CC2CC2)C1,1.2% (inactive)
12,C[C@H]1CN([C@@H](C)CO)C(=O)c2cc(NS(C)(=O)=O)ccc2O[C@H]1CN(C)C(=O)Nc1ccc(C(F)(F)F)cc1,-4.07% (inactive)
13,CCN(CCn1cccn1)C(=O)CC1C(=O)NCCN1Cc1cccc(OC)c1OC (centres undefined),16.5% (active)
14,O=c1ccnc(Nc2ccc(Cl)cc2)[nH]1,-3.58% (inactive)
15,N#C[C@@H]1[C@@H](c2ccccc2C2=CCCC2)[C@H](CO)N1C(=O)NC1CCCC1,1.76% (inactive)
16,C[C@H]1CN([C@@H](C)CO)C(=O)c2cccc(NC(=O)Nc3ccccc3)c2O[C@H]1CN(C)S(=O)(=O)c1ccc(F)cc1,-1.45% (inactive)
17,COc1ccc(CN(C)C[C@H]2Oc3ccc(NC(=O)Cc4ccccc4)cc3CC(=O)N([C@@H](C)CO)C[C@@H]2C)cc1,3.47% (inactive)
18,O=C(C1CCCC1)N1CC(=O)N2[C@H](C1)[C@@H](c1ccc(-c3cccnc3)cc1)[C@@H]2CO,1.11% (inactive)
19,CCN(CC)c1ncnc2c1ncn2[C@H]1CN(Cc2cccs2)C[C@@H](CO)O1,0.751% (inactive)
20,CCOc1ccccc1Nc1ccc(C(=O)O)cc1[N+](=O)[O-],-0.287% (inactive)

row,SMILES,inhibition
1,COc1ccc2c3c([nH]c2c1)[C@@H](CO)N(Cc1cccc(F)c1)CC31CN(CC2CC2)C1,3.68% (inactive)
2,C[C@@H]1CN([C@H](C)CO)C(=O)c2cc(-c3cccc(F)c3)cnc2O[C@H]1CN(C)C(=O)Nc1ccccc1F,4.47% (inactive)
3,Cc1cc(/C=N/Nc2ccc([N+](=O)[O-])cn2)c(C)n1-c1cccc(C(=O)O)c1,17.7% (active)
4,C=CC1=C(C(=O)O)N2C(=O)[C@@H](NC(=O)/C(=N/OCC(=O)O)c3csc(N)n3)[C@H]2SC1,30.9% (active)
5,CCS(=O)(=O)N1CC(=O)N2[C@H](CO)[C@@H](c3ccc(C#CC4CCCC4)cc3)[C@@H]2C1,-0.752% (inactive)
6,O=C(Cc1ccncc1)N[C@@H]1CC[C@H](CCn2cc(-c3ccccc3F)nn2)O[C@H]1CO,1.05% (inactive)
7,COc1ccc(NC(=O)N(C)C[C@H]2OCc3ccccc3-c3ccccc3C(=O)N([C@H](C)CO)C[C@@H]2C)cc1,1.71% (inactive)
8,COCC#Cc1ccc2c(c1)O[C@@H](CN(C)C(=O)Nc1ccccc1F)[C@H](C)CN([C@H](C)CO)S2(=O)=O,3.15% (inactive)
9,C[C@@H]1CN([C@H](C)CO)S(=O)(=O)c2ccc(C#C[C@@H](C)O)cc2O[C@@H]1CN(C)Cc1ccc(-c2ccccc2)cc1,27% (active) and 4.33% (inactive) and -0.184% (inactive)
10,NC(=O)Cn1c(=O)oc2ccccc21,23.1% (active)
11,C[C@@H]1CN([C@H](C)CO)C(=O)c2cccc(NS(=O)(=O)c3ccc(F)cc3)c2O[C@@H]1CN(C)S(=O)(=O)c1ccccc1,3.68% (inactive)
12,CN(C)C(=O)C[C@@H]1CC[C@@H](NC(=O)NC2CCCC2)[C@@H](CO)O1,1.11% (inactive)
13,C[C@@H]1CN([C@@H](C)CO)C(=O)Cc2cc(NC(=O)Cc3ccccc3)ccc2O[C@@H]1CN(C)Cc1ccc(Oc2ccccc2)cc1,15.7% (active)
14,CC(=O)c1ccc(NC(=O)Cn2c(=O)oc3ccccc32)cc1,-1.5% (inactive)
15,O=C(C[C@@H]1CC[C@H](NC(=O)NC2CCCCC2)[C@H](CO)O1)NCc1ccc(F)cc1,2.17% (inactive)
16,CN1C(=O)c2cc(NC(=O)c3cccc(F)c3)ccc2OC[C@H]2O[C@@H](CC(=O)NCc3ccccc3Cl)CC[C@@H]21,6.51% (inactive)
17,COc1ccc(C#Cc2cnc3c(c2)C(=O)N([C@H](C)CO)C[C@H](C)[C@H](CN(C)C(=O)CC2CC2)O3)cc1,8.29% (inactive)
18,C=C[C@H](OC)[C@@H](O)c1ccc(OC)c(O)c1,-1.66% (inactive)
19,O=C(C1CCC1)N1CC(=O)N2[C@@H](CO)[C@@H](c3ccc(C#Cc4cccc(F)c4)cc3)[C@@H]2C1,-4.53% (inactive)
20,O=C(CN1CCOCC1)NCC[C@H]1CC[C@@H](NC(=O)Nc2ccc(Cl)cc2)[C@@H](CO)O1,2.34% (inactive)
